# Screen size: about 48,000 compounds; about 13,000 (27%) showed an effect of 50% or more. The list shows a part of the results.
# Test system: Wolbachia pipientis
# Experiment: Anti-Wolbachia Cell-Based Screen
# Assay type: functional
# Parameters: scale not given: in the data most compounds retested in dose-response had high values
# Details: 5 µM
row,SMILES,Percent Effect
1,CC(=O)N1CCCC1c1nnc2n1CCCCC2 (centres undefined),5.226%
2,O=C1CN(C(=O)c2cc(Cl)ccc2F)c2ccccc2N1,1.511%
3,CCN(CC)S(=O)(=O)c1ccc2c(c1)N(Cc1cccnc1)C(=O)CS2,103.1%
4,N#CCSCCCN1CCCC(C(=O)N2CCCCCC2)C1 (centres undefined),8.122%
5,N#CCCN(CCC#N)C(=O)COC1CCCCC1,-15.39%
6,COc1nc2c(cc1C(=O)NCc1nc(CSC)no1)CCC2,-10.56%
7,COCCOc1ccc(NC(=O)N(C(C)C)C2CC2)cn1,-14.55%
8,O=C(O)C(F)(F)F.O=C(c1ccc2ccc(N3CCN(CC4CC4)CC3)n2c1)N1CCCO1,-6.167%
9,Cc1nnc(N2C[C@H](C(=O)NCc3ccco3)[C@@H]3CCO[C@@H]3C2)s1,0.8381%
10,COC(C)(C)CC(C)NC(=O)Nc1ccccn1 (centres undefined),11.35%
11,Cc1cc(C)cc(CN2CCN(Cc3ccc4nonc4c3)CC2=O)c1,-1.635%
12,Cc1noc(CN2CC(=O)N(C)c3ccccc3C2=O)n1,12.92%
13,Cn1nc(CNC(=O)C2CCCC2)cc1C1CC1,-4.336%
14,CCC(=O)N1CCC(c2nnc(Cn3cccn3)n2C2CC2)CC1,6.186%
15,Cc1ccc2c(c1)SCC(=O)N2Cc1noc(C2CCCO2)n1 (centres undefined),109.6%
16,Cc1cc(C)nc(NC2CCCN(CCCc3ccccc3)C2)n1 (centres undefined),120.4%
17,COc1cc(CN)c(OC)c2c1OCO2.Cl,-2.392%
18,Cc1cc(C2CCC2)nc(N2CC(n3cccn3)C2)n1,18.14%
19,Cc1cnn(CC2CCCN2c2ncnc3sccc23)c1 (centres undefined),-4.98%
20,O=C(c1cc(-c2cccs2)on1)N1CCCCC1Cn1cccn1 (centres undefined),91.35%
21,CCc1nc(CN2CCCN(C(=O)c3cn[nH]c3CC)CC2)cs1,9.391%
22,N#Cc1cn(CC(=O)NC2CC2)c2ccc(Br)cc2c1=O,-2.411%

row,SMILES,Percent Effect
1,Cc1nc(CCCNC(=O)Nc2ccc(F)cc2F)n[nH]1,105.4%
2,Cc1ccccc1C(C)NC(=O)CN1CCN(Cc2cccs2)CC1 (centres undefined),6.89%
3,CCn1ncc(C(=O)N2CCCN(CCCc3ccccc3)CC2)c1C,5.21%
4,NC(=O)N1CCC2(CC1)CN(c1ncccn1)CCO2,-107.3%
5,O=S(=O)(NCCNc1cc(-n2cccc2)ncn1)c1cccs1,9.931%
6,CN(Cc1ccc(F)cc1)CC1(O)CCN(C(=O)c2ccsc2)C1 (centres undefined),101.4%
7,CN1CCN(C(=O)Cc2ccccn2)Cc2cccnc21,-6.313%
8,COc1ccc(C2CCN(CCCC#N)CC2)cc1,4.999%
9,Cc1ccc(NC(=O)N2CCOC(C)(c3cnn(C)c3)C2)c(C)c1 (centres undefined),16.86%
10,CNC(=O)c1ccc(C2CN(C(=O)c3cnn(C)c3)CCO2)nc1 (centres undefined),109.7%
11,CCOC(=O)CN1CCC(C(=O)c2cc(F)ccc2F)CC1,-15.3%
12,Cc1cc(C)n(-c2cncc(N3CCN(C(=O)CN(C)C)CC3)n2)n1,-21.39%
13,CN1CCN(Cc2noc(CCc3nc(-c4ccccc4)no3)n2)CC1,3.84%
14,CC(C)(C)c1cc(=O)n2c(n1)SCC(C(=O)NCc1ccco1)C2 (centres undefined),102.3%
15,CCCc1n[nH]c(C2CN(C(=O)Cn3ccccc3=O)CCO2)n1 (centres undefined),125.8%
16,c1cnn(Cc2nnc(C3CCN(C4CCOCC4)CC3)n2C2CC2)c1,-3.51%
17,CCN(Cc1ccoc1)C(=O)Nc1ccccc1CN1CCOCC1,2.801%
18,COc1c(C)cnc(CNC(=O)CCc2nc3ccccc3[nH]2)c1C,4.531%
19,Cc1cnn(CC2CN(Cc3nc(C4CC4)no3)CCO2)c1 (centres undefined),115.6%
20,CCS(=O)(=O)N1CCCc2ccc(NC(=O)Cc3ccc(F)cc3)cc21,-6.577%
21,Nc1ncc(-c2ccc(C(F)(F)F)cc2)c(C2CCCNC2)n1 (centres undefined),52.9%
22,Cn1cc(-c2nc(CN3CCOC(Cn4cccn4)C3)cs2)cn1 (centres undefined),14.65%

row,SMILES,Percent Effect
1,Cc1ccc(CNC(=O)CCC(=O)NCCC(C)C)o1,-4.384%
2,CCc1nc(C(=O)N2CCN(C(=O)CCc3ccccc3)CC2)c[nH]1,-3.201%
3,CCNC(=O)CC1CC2(CCN(C(C)=O)CC2)c2cc(F)ccc21 (centres undefined),-4.484%
4,COc1ccc(C2CCCN2c2ccnc(C)c2Cl)c(OC)c1 (centres undefined),-16.05%
5,Nc1nccnc1C1CN(Cc2ccc(OCC(=O)O)cc2)CCO1 (centres undefined),171.8%
6,COc1cc(CC2CC(c3ccc4c(c3)OCO4)=NO2)cc2c1OCO2 (centres undefined),92.75%
7,CCN(CC)[C@@H]1CN(Cc2nccn2C)[C@@H]2CCCO[C@H]12.O=C(O)C(F)(F)F.O=C(O)C(F)(F)F.O=C(O)C(F)(F)F,-9.914%
8,COCCSc1ccc(C(C)NC(=O)Nc2cn[nH]c2)cc1 (centres undefined),-2.849%
9,NC(=O)NCCC(=O)N1CCC(c2cc(Cc3ccccc3)n[nH]2)CC1,-24.35%
10,FC(F)(F)c1ccc2nc([C@H]3CCN(C4CCC4)C3)[nH]c2c1,0.6058%
11,CC(C)(C)OC(=O)NCC(=O)NCc1ccc(Cl)s1,16.63%
12,CC(C)Cc1nc(CSCC(=O)N2CCC(C)CC2)no1,4.489%
13,CS(=O)(=O)c1ccccc1N[C@@H]1c2ccccc2C[C@@H]1O,-8.17%
14,COc1nn(C)c2c1CCCN(C(=O)c1ccccc1)C2,-3.094%
15,CCC(CC)C(=O)N1CCN(C)c2ncccc2C1,-0.9461%
16,Cc1cccc(C(C)CNC(=O)N2CCOCC3(CCOCC3)C2)c1 (centres undefined),-15.26%
17,CNS(=O)(=O)CC(=O)N1CCC(c2ccc(F)c(F)c2)CC1,-2.799%
18,C[C@]1(O)CN(Cc2cscn2)CC[C@@H]1Oc1cccc(F)c1,131.8%
19,Cc1nc(Cc2ccccc2)nc2sc(C(=O)O)c(C)c12,95.86%
20,O=C(Nc1ccccc1Oc1cccc(F)c1)C1CCS(=O)(=O)C1 (centres undefined),17.61%
